Data taken from PubChem BioAssay (NCI).
Compounds without any hit were thinned out: in the full panel of roughly 79,000, 15% have a hit. Activity calls are given as the source filed them. Cut-off read from the data, not from the text of the source: active = growth inhibition above about 70%; inactive = the rest.

Assays:
[1] = NCI Yeast Anticancer Drug Screen. Data for the rad52 strain (AID 147);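 note: 0% = growth of vehicle-treated control cultures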; conditions: S. cerevisiae rad52 mutant growth inhibition, active compounds read high
How it was run: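 Compounds are applied to a genetically defined yeast strain lacking normal DNA damage repair, and inhibition of growth is expressed relative to cultures given vehicle only.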

[2] = NCI Yeast Anticancer Drug Screen. Data for the wt1 strain (AID 149);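 note: 0% = growth of vehicle-treated wt1 cultures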; conditions: S. cerevisiae wt1 strain (SPY 50644) growth inhibition, active compounds read high
How it was run: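 wt1 yeast, compound-treated; % growth inhibition vs vehicle control.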

[3] = NCI Yeast Anticancer Drug Screen. Data for the rad50EPP+ strain (AID 151);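 note: 0% = growth of vehicle-treated control cultures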; conditions: S. cerevisiae rad50 mutant strain, active compounds read high
How it was run: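 Compounds were applied to the rad50EPP+ yeast strain, which bears a defined DNA repair alteration, and growth inhibition was determined relative to vehicle-treated cultures.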

[4] = NCI Yeast Anticancer Drug Screen. Data for the rad50 strain (AID 155);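 note: 0% = growth of vehicle-only cultures of the same strain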; conditions: S. cerevisiae rad50 strain growth inhibition, active compounds read high
How it was run: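 Genetically altered yeast (DNA repair pathway); compound treatment; growth inhibition vs vehicle ctrl.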

[5] = NCI Yeast Anticancer Drug Screen. Data for the mec2-1 strain (AID 157); conditions: S. cerevisiae mec2-1 strain, active compounds read high
How it was run: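 Strain: mec2-1 (DNA repair/cell cycle alteration). Compound exposure, then growth measured; inhibition expressed relative to vehicle.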

[6] = NCI Yeast Anticancer Drug Screen. Data for the rad14 strain (AID 159);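 note: 0% = growth of vehicle-treated control cultures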; conditions: S. cerevisiae rad14 strain growth inhibition, active compounds read high
How it was run: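 Test compounds were applied to a repair-deficient yeast strain. Its growth was then compared with that of cultures given vehicle alone, and inhibition was expressed relative to those controls.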

[7] = NCI Yeast Anticancer Drug Screen. Data for the sgs1 mgt1 strain (AID 161);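 note: 0% = growth of cultures given vehicle only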; conditions: S. cerevisiae sgs1 mgt1 strain, active compounds read high
How it was run: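 Inhibition of yeast growth, normalised to vehicle-treated controls, is reported for a strain bearing genetic alterations in DNA damage repair.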

[8] = NCI Yeast Anticancer Drug Screen. Data for the CLN2oe strain (AID 163);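 note: 0% = growth of vehicle-only control cultures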; conditions: S. cerevisiae CLN2oe strain, active compounds read high
How it was run: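 Growth of a genetically modified yeast strain is measured after compound exposure and compared with cultures given vehicle alone.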

[9] = NCI Yeast Anticancer Drug Screen. Data for the cln2 rad14 strain (AID 165);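 note: 0% = growth equal to vehicle treated cultures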; conditions: S. cerevisiae cln2 rad14 strain, active compounds read high
How it was run: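 Compounds are applied to the cln2 rad14 yeast strain, and growth is then compared with that of vehicle-treated cultures to give inhibition.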

[10] = NCI Yeast Anticancer Drug Screen. Data for the bub3 strain (AID 167); conditions: S. cerevisiae bub3 mutant strain, active compounds read high
How it was run: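 Yeast carrying a defined mutation is treated with each compound, and growth is compared with that of vehicle-exposed cells to give inhibition.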

[11] = NCI Yeast Anticancer Drug Screen. Data for the wt2 strain (AID 169);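 note: 0% = growth of vehicle-treated yeast cultures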; conditions: S. cerevisiae wt2 strain growth inhibition, active compounds read high
How it was run: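 This strain belongs to a panel of yeast strains with defined genetic alterations in DNA damage repair or cell cycle control. Compounds are applied, and growth inhibition is measured against vehicle-treated cultures.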

[12] = NCI Yeast Anticancer Drug Screen. Data for the mlh1 strain (AID 171);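 note: 0% = growth of vehicle-treated control cultures of the same strain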; conditions: S. cerevisiae mlh1 strain growth inhibition, active compounds read high
How it was run: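 Growth of the mutant yeast strain after compound exposure, expressed as inhibition relative to vehicle-only controls.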

[13] = NCI Yeast Anticancer Drug Screen. Data for the sgs1 strain (AID 173);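 note: 0% = growth of vehicle-only control cultures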; conditions: S. cerevisiae sgs1 mutant, active compounds read high
How it was run: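 Growth of a yeast strain bearing a defined genetic alteration is measured after compound treatment. Inhibition is expressed relative to vehicle-only controls.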

[14] = NCI Yeast Anticancer Drug Screen. Data for the mlh1 rad18 strain (AID 175); conditions: S. cerevisiae mlh1 rad18 strain growth inhibition, active compounds read high
How it was run: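 Read-out is yeast growth inhibition, calculated against vehicle-only controls. The compound was applied to a strain engineered with DNA damage repair alterations.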

[15] = NCI Yeast Anticancer Drug Screen. Data for the rad18 strain (AID 177); conditions: S. cerevisiae rad18 mutant growth inhibition, active compounds read high
How it was run: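 Growth of the mutant yeast strain after compound exposure, normalised to vehicle-only cultures.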

[16] = NCI Yeast Anticancer Drug Screen. Data for the mgt1 strain (AID 153); conditions: S. cerevisiae mgt1 mutant growth inhibition, active compounds read high
How it was run: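 Strain: mgt1 yeast, one of a set carrying defined DNA damage repair or cell cycle control alterations. Compound-treated growth compared with vehicle.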

[17] = at 5.0 µM (retest, dose inferred, filed as 0.5)
[18] = at 50.0 µM (retest, dose inferred, filed as 5.0)

Measured: growth inhibition

Cc1cccc(/C=N/NC(=S)N2CCCC2)n1
active: [1]; at 33.0 µM 94% | [1]; at 100.0 µM 96% | [2]; at 33.0 µM 94% | [2]; at 100.0 µM 96% | [4]; at 33.0 µM 95% | [4]; [18] 94% | [4]; at 50.0 µM 86.3% | [4]; at 100.0 µM 95% | [5]; at 11.0 µM 73% | [5]; at 33.0 µM 94% | [5]; [18] 95% | [5]; at 50.0 µM 89.8% | [5]; at 100.0 µM 97% | [6]; at 11.0 µM 74% | [6]; at 33.0 µM 96% | [6]; at 100.0 µM 98% | [7]; at 50.0 µM 88.2% | [8]; at 33.0 µM 93% | [8]; at 100.0 µM 96% | [9]; [18] 94% | [9]; at 50.0 µM 87% | [10]; at 33.0 µM 95% | [10]; [18] 96% | [10]; at 50.0 µM 88.5% | [10]; at 100.0 µM 96% | [11]; at 33.0 µM 93% | [11]; at 100.0 µM 96% | [12]; at 33.0 µM 95% | [12]; at 100.0 µM 97% | [13]; at 33.0 µM 95% | [13]; at 100.0 µM 96% | [14]; [18] 95% | [14]; at 50.0 µM 86% | [15]; at 33.0 µM 95% | [15]; at 100.0 µM 96%
inactive: [1]; at 1.2 µM -25% | [1]; at 3.7 µM -26% | [1]; at 11.0 µM 27% | [2]; at 1.2 µM -4% | [2]; at 3.7 µM 1% | [2]; at 11.0 µM 12% | [3]; at 1.2 µM -21% | [3]; at 3.7 µM -21% | [3]; at 11.0 µM -24% | [3]; at 33.0 µM -27% | [3]; at 100.0 µM 38% | [4]; at 1.2 µM -10% | [4]; at 3.7 µM -14% | [4]; [17] 26% | [4]; at 11.0 µM 35% | [5]; at 1.2 µM -24% | [5]; at 3.7 µM -21% | [5]; [17] 36% | [6]; at 1.2 µM 2% | [6]; at 3.7 µM 6% | [7]; [17] 25% | [7]; [18] 47% | [8]; at 1.2 µM -30% | [8]; at 3.7 µM -31% | [8]; at 11.0 µM 10% | [9]; [17] 2% | [10]; at 1.2 µM -13% | [10]; at 3.7 µM -8% | [10]; [17] 40% | [10]; at 11.0 µM 32% | [11]; at 1.2 µM -6% | [11]; at 3.7 µM -8% | [11]; at 11.0 µM 10% | [12]; at 1.2 µM -8% | [12]; at 3.7 µM -8% | [12]; at 11.0 µM 48% | [13]; at 1.2 µM -19% | [13]; at 3.7 µM -21% | [13]; at 11.0 µM 17% | [14]; [17] 14% | [15]; at 1.2 µM -17% | [15]; at 3.7 µM -14% | [15]; at 11.0 µM 12%

CCCCCCCCCCCC1=NCCO1
active: [1]; at 100.0 µM 98% | [2]; at 100.0 µM 98% | [16]; at 100.0 µM 99% | [4]; at 100.0 µM 99% | [5]; at 100.0 µM 99% | [8]; at 100.0 µM 99% | [10]; at 100.0 µM 98% | [11]; at 100.0 µM 99% | [12]; at 100.0 µM 99% | [13]; at 100.0 µM 99% | [14]; [18] 71% | [15]; at 100.0 µM 98%
inactive: [1]; at 1.2 µM 3% | [1]; at 3.7 µM 3% | [1]; at 11.0 µM -1% | [1]; at 33.0 µM 18% | [2]; at 1.2 µM 1% | [2]; at 3.7 µM -1% | [2]; at 11.0 µM 2% | [2]; at 33.0 µM 15% | [3]; at 1.2 µM 4% | [3]; at 3.7 µM 5% | [3]; at 11.0 µM 16% | [3]; at 33.0 µM 27% | [3]; at 100.0 µM 53% | [16]; at 1.2 µM -5% | [16]; at 3.7 µM 3% | [16]; at 11.0 µM 0% | [16]; at 33.0 µM 27% | [4]; at 1.2 µM 9% | [4]; at 3.7 µM 18% | [4]; [17] -11% | [4]; at 11.0 µM 14% | [4]; at 33.0 µM 29% | [4]; [18] 8% | [4]; at 50.0 µM 25.1% | [5]; at 1.2 µM -6% | [5]; at 3.7 µM -4% | [5]; [17] -12% | [5]; at 11.0 µM -13% | [5]; at 33.0 µM 18% | [5]; [18] -21% | [5]; at 50.0 µM 46.3% | [8]; at 1.2 µM -3% | [8]; at 3.7 µM -1% | [8]; at 11.0 µM 4% | [8]; at 33.0 µM 19% | [9]; [17] -18% | [9]; [18] 36% | [9]; at 50.0 µM 21% | [10]; at 1.2 µM -19% | [10]; at 3.7 µM -27% | [10]; [17] -34% | [10]; at 11.0 µM -1% | [10]; at 33.0 µM 8% | [10]; [18] 31% | [10]; at 50.0 µM 24.5% | [11]; at 1.2 µM -1% | [11]; at 3.7 µM 0% | [11]; at 11.0 µM 2% | [11]; at 33.0 µM 61% | [12]; at 1.2 µM -5% | [12]; at 3.7 µM -3% | [12]; at 11.0 µM -10% | [12]; at 33.0 µM 16% | [13]; at 1.2 µM 1% | [13]; at 3.7 µM -1% | [13]; at 11.0 µM 6% | [13]; at 33.0 µM 63% | [14]; [17] -16% | [14]; at 50.0 µM 41% | [15]; at 1.2 µM 4% | [15]; at 3.7 µM 8% | [15]; at 11.0 µM 5% | [15]; at 33.0 µM 10%
